Inconclusive results are not listed. Calls of active or inactive are those of the source. The calls were made as follows, unless noted: active = hit-call score of the fitted dose curve at least 0.9, where 1 is the maximum; inconclusive = response in the unintended direction; inactive = score below 0.9.
How the values were obtained:
[1] = ATG_M_19_TRANS: Attagene TRANS-FACTORIAL HepG2 Assay for M19 Transcription Factor (Internal Marker) (AID 2282974); details: HepG2 Attagene TRANS-FACTORIAL M19 internal marker reporter
Procedure, shortened: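 Fluorescence of 6-FAM-labelled reporter cDNA fragments, separated by capillary electrophoresis, served as the readout. These derived from HepG2 cells carrying transfected GAL4-UAS reporter units after 24 h dosing, with DMSO as negative control.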

[2] = ATG_GAL4_TRANS: Attagene TRANS-FACTORIAL HepG2 Assay for GAL4 (Internal Marker) (AID 2282976); details: HepG2 Attagene TRANS GAL4 internal marker reporter
Procedure, shortened: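 Background-control readout: GAL4-UAS reporter transcript in transiently transfected HepG2 cells after 24 h compound exposure. Measured by RT-PCR, 6-FAM primer extension, HpaI digest and capillary electrophoresis; gain-of-signal fit versus DMSO.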

[3] = molecular target: Glucocorticoid receptor (Homo sapiens) (UniProt P04150); test: ATG_GR_TRANS: Attagene TRANS-FACTORIAL HepG2 Assay for human Glucocorticoid Receptor (GR) (AID 2282978); details: HepG2 Attagene TRANS GR reporter, mRNA transcription;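 also: activators score as hits since higher reporter transcript over DMSO is fitted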
Chain of Glucocorticoid receptor (Homo sapiens) (P04150 whole entry, looked up, the tested form may be a part): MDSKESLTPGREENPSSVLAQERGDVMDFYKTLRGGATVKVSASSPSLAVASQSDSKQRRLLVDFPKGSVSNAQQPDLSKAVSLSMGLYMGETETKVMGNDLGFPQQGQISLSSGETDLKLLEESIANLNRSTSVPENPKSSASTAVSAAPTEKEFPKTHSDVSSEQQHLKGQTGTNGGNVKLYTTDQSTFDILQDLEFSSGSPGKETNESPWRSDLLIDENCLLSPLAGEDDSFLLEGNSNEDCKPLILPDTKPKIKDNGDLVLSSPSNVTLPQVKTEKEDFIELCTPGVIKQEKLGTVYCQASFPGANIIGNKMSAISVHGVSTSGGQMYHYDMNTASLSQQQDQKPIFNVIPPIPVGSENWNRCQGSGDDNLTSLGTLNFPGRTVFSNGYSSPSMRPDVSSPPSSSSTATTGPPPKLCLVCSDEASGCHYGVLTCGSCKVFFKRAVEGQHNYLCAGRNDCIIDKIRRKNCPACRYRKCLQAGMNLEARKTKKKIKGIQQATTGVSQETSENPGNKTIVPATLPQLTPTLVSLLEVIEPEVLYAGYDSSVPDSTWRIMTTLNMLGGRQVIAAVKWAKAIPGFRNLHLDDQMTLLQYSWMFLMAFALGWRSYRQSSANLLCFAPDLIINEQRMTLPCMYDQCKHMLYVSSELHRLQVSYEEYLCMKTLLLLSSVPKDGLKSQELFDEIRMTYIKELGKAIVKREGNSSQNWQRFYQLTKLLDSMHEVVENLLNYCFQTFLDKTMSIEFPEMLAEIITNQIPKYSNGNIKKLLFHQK
Procedure, shortened: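 Fluorescent capillary-electrophoresis quantitation of reporter mRNA is the readout, taken 24 h after dosing human HepG2 cells carrying transiently transfected GAL4-UAS reporter units activated by chimeric NR-GAL4 fusions; activity scored as induction over DMSO.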

[4] = molecular target: human Vitamin D Receptor (VDR), VDR (gene 7421) (UniProt P11473); test: ATG_VDR_TRANS: Attagene TRANS-FACTORIAL HepG2 Assay for human Vitamin D Receptor (VDR) (AID 2283022)
Chain of human Vitamin D Receptor (VDR), VDR (gene 7421) (P11473 whole entry, looked up, the tested form may be a part): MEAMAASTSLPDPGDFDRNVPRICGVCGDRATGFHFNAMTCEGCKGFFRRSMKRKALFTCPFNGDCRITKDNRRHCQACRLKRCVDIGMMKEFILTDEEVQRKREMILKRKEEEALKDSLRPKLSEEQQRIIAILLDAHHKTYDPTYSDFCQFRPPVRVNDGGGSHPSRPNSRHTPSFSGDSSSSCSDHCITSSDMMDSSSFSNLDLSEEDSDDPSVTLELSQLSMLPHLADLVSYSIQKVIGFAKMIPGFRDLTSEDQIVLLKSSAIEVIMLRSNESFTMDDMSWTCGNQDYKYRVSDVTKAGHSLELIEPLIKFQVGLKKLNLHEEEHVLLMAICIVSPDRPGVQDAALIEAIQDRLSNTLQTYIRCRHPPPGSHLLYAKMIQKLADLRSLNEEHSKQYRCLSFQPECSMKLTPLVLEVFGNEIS
Procedure, shortened: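 HepG2 cells were transiently transfected with GAL4-UAS reporter units and a chimeric VDR-Gal4 construct, then dosed for 24 hours. Reporter mRNA was quantified by RT-PCR, fluorescent labeling, HpaI digestion and capillary electrophoresis; gain of signal analysed vs DMSO.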

[5] = TOX21_p53_BLA_p3_viability: Viability Assessment in the Tox21 HCT-116 p53 Agonism Beta-lactamase Assay, Phase 3 (AID 2283593);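 also: cells exposed to compound for 16 h before reading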
Procedure, shortened: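 HCT116 cells, 4000/well, dosed 5 h after plating by pin transfer (217-fold dilution from DMSO stock) and incubated 16 h at 37C, 5% CO2. Viability read as ATP luminescence with CellTiter-Glo after 30 min at room temperature.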

[6] = TOX21_p53_BLA_p4_viability: Viability Assessment in the Tox21 HCT-116 p53 Agonism Beta-lactamase Assay, Phase 4 (AID 2283597);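 also: hits lower the luminescence signal meaning cytotoxicity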
Procedure, shortened: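 4000 HCT116 cells per well; 5 h attachment; compounds from DMSO, 217-fold dilution; 16 h at 37C. Then CCF4-AM, 2 h RT, followed by CellTiter-Glo, 30 min RT, luminescence. Decrease = cytotoxicity.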

[7] = ACEA_ER_AUC_viability: ACEA Biosciences xCELLigence Real-Time Cell Analysis on Estrogen Receptor Agonism for Viability (AID 2283782);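 also: hit means loss of impedance signal meaning reduced cell growth or viability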
Procedure, shortened: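 Read-out: real-time electrical impedance (RT-CES) area under curve, loss of signal taken as reduced viability, normalized to DMSO baseline. T-47D cells, charcoal-stripped serum medium, compounds up to 100 uM final, continuous exposure, 80 h.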

[8] = ATG_XTT_Cytotoxicity: Cytotoxicity Assessment in the Attagene TRANS-FACTORIAL HepG2 Assay (AID 2283584)
Procedure, shortened: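 HepG2 cells transiently transfected with GAL4-UAS multiple reporter units, dosed 24 h; cytotoxicity read by XTT as loss of signal versus DMSO baseline.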

[9] = molecular target: Bile acid receptor (Homo sapiens) (UniProt Q96RI1); test: ATG_IR1_CIS: Attagene CIS-FACTORIAL HepG2 Assay for human Nuclear Receptor Subfamily 1 Group H Member 4 (NR1H4), IR1 submotif (AID 2282946; active = hit-call score of the fitted dose curve at least 0.9, where 1 is the maximum; inactive = score below 0.9); details: IR1 reporter transcription, actives raise or lower the signal
Chain of Bile acid receptor (Homo sapiens) (Q96RI1 whole entry, looked up, the tested form may be a part): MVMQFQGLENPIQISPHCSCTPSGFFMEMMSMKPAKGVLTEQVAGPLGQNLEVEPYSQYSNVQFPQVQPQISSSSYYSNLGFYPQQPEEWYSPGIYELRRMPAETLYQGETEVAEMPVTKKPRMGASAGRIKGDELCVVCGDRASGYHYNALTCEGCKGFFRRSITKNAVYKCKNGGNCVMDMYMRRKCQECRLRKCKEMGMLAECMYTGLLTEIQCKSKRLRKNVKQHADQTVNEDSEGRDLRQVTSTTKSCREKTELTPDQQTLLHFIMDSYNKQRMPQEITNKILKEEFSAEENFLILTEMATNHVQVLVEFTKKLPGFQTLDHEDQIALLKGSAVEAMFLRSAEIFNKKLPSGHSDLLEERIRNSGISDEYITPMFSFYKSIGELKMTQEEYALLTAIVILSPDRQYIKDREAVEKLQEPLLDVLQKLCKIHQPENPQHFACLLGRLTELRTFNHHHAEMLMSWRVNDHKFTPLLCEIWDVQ
Procedure, shortened: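 Fluorescence of capillary-separated, HpaI-digested RT-PCR reporter products gave IR1-element mRNA induction in HepG2 cells 24 h after dosing. Endogenous transcription factors drove the cis-regulated reporters; activity was fitted bidirectionally against DMSO.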

[10] = molecular target: Bile acid receptor (Homo sapiens) (UniProt Q96RI1); test: ATG_FXR_TRANS: Attagene TRANS-FACTORIAL HepG2 Assay for Farnesoid X Receptor (FXR) (AID 2282979); details: HepG2 Attagene TRANS FXR-GAL4 reporter transcription;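 also: hits raise reporter mRNA above DMSO so AC50 marks FXR activation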
Procedure, shortened: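 HepG2 cells were transiently transfected with GAL4-UAS reporters driven by chimeric NR-Gal4 proteins and dosed for 24 h. Reporter mRNA was quantified by RT-PCR, fluorescent labelling, HpaI digestion and capillary electrophoresis, with gain of signal scored versus DMSO.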

[11] = molecular target: Oxysterols receptor LXR-beta (Homo sapiens) (UniProt P55055); test: ATG_LXRb_TRANS: Attagene TRANS-FACTORIAL HepG2 Assay for human Liver X Receptor beta (LXRb) (AID 2282981); details: HepG2 Attagene TRANS GAL4-LXRb reporter, mRNA
Chain of Oxysterols receptor LXR-beta (Homo sapiens) (P55055 whole entry, looked up, the tested form may be a part): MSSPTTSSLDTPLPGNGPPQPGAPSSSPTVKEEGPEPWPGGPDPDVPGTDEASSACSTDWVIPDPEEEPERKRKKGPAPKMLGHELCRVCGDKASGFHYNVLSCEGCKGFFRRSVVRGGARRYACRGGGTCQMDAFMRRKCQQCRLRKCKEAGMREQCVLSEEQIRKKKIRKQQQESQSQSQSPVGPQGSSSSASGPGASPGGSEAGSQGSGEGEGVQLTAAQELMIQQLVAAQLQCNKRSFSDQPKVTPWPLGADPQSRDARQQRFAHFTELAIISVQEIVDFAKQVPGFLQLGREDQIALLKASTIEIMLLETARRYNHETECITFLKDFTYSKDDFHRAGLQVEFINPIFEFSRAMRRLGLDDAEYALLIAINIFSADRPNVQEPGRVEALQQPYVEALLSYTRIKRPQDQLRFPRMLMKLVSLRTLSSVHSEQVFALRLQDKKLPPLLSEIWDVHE
Procedure, shortened: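 Readout: fluorescent reporter mRNA fragments resolved by capillary electrophoresis after RT-PCR. System: transiently transfected human HepG2, exogenous LXRb-Gal4 chimera driving GAL4-UAS reporter, 24 h dosing. Activity fitted upward against DMSO baseline.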

[12] = molecular target: Peroxisome proliferator-activated receptor gamma (Homo sapiens) (UniProt P37231); test: ATG_PPARg_TRANS: Attagene TRANS-FACTORIAL HepG2 Assay for human Peroxisome Proliferator-activated Receptor-gamma (PPARg) (AID 2283007)
Chain of Peroxisome proliferator-activated receptor gamma (Homo sapiens) (P37231 whole entry, looked up, the tested form may be a part): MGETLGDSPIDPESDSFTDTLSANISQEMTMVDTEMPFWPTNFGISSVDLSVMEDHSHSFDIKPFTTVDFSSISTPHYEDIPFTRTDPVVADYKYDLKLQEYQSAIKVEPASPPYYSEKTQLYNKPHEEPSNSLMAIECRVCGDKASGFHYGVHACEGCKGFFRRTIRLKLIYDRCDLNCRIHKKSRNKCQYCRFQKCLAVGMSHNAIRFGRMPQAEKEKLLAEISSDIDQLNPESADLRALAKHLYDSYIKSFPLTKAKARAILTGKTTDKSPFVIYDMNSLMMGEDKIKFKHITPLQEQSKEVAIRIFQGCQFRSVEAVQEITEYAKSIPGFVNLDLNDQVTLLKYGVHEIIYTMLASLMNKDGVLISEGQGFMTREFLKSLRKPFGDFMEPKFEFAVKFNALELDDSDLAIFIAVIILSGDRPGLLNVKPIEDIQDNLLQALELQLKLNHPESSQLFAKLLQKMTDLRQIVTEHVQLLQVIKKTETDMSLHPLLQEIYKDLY
Procedure, shortened: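 Transient transfection of HepG2 with GAL4-UAS-driven reporter units; chemical dosing 24 h; total RNA → oligo(dT) RT → PCR with reporter primers → 6-FAM primer extension → HpaI digest 2 h 37 C → capillary electrophoresis. Positive direction vs DMSO.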

[13] = molecular target: Nuclear receptor subfamily 1 group I member 2 (Homo sapiens) (UniProt O75469); test: ATG_PXR_TRANS: Attagene TRANS-FACTORIAL HepG2 Assay for human Pregnane X Receptor (PXR) (AID 2283008)
Chain of Nuclear receptor subfamily 1 group I member 2 (Homo sapiens) (O75469 whole entry, looked up, the tested form may be a part): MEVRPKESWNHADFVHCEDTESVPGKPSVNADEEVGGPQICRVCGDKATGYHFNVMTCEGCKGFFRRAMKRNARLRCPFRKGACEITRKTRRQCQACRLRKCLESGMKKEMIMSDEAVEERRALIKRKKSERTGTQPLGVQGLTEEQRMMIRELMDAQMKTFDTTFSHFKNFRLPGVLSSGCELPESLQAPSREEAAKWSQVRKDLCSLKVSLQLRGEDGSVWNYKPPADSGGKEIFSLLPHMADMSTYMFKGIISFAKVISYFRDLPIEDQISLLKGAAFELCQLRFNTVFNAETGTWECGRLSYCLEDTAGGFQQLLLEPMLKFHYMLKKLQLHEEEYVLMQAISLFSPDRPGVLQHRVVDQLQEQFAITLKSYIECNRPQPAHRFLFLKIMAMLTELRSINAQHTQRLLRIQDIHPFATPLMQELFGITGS
Procedure, shortened: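 HepG2 transfected (FuGene 6) with GAL4-UAS reporter units + PXR-Gal4 chimera; dosed 24 h. Total RNA → oligo(dT) RT → PCR → 6-FAM primer extension → HpaI cut → CE. Gain-of-signal vs DMSO.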

[14] = molecular target: human RAR-related Orphan Receptor beta (RORb), RORB (gene 6096) (UniProt Q92753); test: ATG_RORb_TRANS: Attagene TRANS-FACTORIAL HepG2 Assay for human RAR-related Orphan Receptor beta (RORb) (AID 2283010)
Procedure, shortened: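 Multiplexed transcription-factor reporter assay: HepG2 cells transiently carrying NR-Gal4/GAL4-UAS constructs, 24 h treatment, mRNA quantified by RT-PCR plus capillary electrophoresis fluorescence; activity scored as induction over DMSO.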

[15] = molecular target: human RAR-related Orphan Receptor gamma (RORg), RORC (gene 6097) (UniProt P51449); test: ATG_RORg_TRANS: Attagene TRANS-FACTORIAL HepG2 Assay for human RAR-related Orphan Receptor gamma (RORg) (AID 2283011)
Chain of human RAR-related Orphan Receptor gamma (RORg), RORC (gene 6097) (P51449 whole entry, looked up, the tested form may be a part): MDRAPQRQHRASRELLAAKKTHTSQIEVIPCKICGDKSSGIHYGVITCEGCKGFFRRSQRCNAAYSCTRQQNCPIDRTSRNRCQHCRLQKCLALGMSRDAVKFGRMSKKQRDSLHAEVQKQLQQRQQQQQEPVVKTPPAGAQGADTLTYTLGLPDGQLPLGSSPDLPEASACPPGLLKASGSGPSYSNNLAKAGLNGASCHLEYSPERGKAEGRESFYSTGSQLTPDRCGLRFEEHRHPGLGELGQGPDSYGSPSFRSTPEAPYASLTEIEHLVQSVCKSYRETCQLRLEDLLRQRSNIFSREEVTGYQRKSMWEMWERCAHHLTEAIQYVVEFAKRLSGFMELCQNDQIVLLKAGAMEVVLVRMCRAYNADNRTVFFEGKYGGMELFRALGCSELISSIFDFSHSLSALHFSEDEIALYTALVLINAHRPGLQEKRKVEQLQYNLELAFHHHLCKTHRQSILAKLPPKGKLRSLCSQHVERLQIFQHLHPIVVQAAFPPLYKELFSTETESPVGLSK
Procedure, shortened: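 HepG2 cells transiently transfected with GAL4-UAS reporter units and chimeric RORg-Gal4 construct; after 24 h chemical exposure, reporter mRNA measured by RT-PCR with fluorescent capillary electrophoresis, gain of signal fitted against DMSO.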

[16] = molecular target: Oxysterols receptor LXR-alpha (Homo sapiens) (UniProt Q13133); test: ATG_LXRa_TRANS: Attagene TRANS-FACTORIAL HepG2 Assay for human Liver X Receptor alpha (LXRa) (AID 2282980); details: HepG2 Attagene TRANS reporter, LXRa transactivation
Chain of Oxysterols receptor LXR-alpha (Homo sapiens) (Q13133 whole entry, looked up, the tested form may be a part): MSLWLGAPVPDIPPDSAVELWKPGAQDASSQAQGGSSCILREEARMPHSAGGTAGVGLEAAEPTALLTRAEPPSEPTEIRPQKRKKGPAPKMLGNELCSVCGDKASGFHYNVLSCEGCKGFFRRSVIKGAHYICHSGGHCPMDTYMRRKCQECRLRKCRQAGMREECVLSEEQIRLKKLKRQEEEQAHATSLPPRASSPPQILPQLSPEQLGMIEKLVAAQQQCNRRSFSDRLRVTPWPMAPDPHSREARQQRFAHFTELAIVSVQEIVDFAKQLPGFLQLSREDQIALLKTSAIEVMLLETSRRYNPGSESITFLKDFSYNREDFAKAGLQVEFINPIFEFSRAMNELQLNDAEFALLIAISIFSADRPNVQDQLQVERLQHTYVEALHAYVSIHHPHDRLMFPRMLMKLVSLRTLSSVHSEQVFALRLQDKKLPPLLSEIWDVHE
Procedure, shortened: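 HepG2 cells transiently transfected with GAL4-UAS reporter units for chimeric NR-Gal4 proteins, exposed to chemicals for 24 h. Reporter mRNA quantified by RT-PCR and capillary electrophoresis; gain of signal fitted relative to DMSO.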

[17] = molecular target: human Thyroid Receptor alpha (THRa1), THRA (gene 7067) (UniProt P10827); test: ATG_THRa1_TRANS: Attagene TRANS-FACTORIAL HepG2 Assay for human Thyroid Receptor alpha (THRa1) (AID 2283014)
Chain of human Thyroid Receptor alpha (THRa1), THRA (gene 7067) (P10827 whole entry, looked up, the tested form may be a part): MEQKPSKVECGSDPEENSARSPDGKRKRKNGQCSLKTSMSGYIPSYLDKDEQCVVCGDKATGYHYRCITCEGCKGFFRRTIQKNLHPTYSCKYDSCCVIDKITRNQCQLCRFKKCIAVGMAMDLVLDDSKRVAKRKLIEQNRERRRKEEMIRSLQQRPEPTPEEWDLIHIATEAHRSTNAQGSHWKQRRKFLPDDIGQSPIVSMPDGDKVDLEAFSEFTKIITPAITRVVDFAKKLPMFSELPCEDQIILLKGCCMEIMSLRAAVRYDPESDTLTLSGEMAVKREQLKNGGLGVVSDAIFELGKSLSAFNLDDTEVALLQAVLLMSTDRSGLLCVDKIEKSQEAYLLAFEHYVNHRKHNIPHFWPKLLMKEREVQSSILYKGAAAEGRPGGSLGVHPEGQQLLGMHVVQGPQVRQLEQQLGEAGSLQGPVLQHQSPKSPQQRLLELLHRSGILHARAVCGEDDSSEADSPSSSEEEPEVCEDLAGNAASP
Procedure, shortened: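 HepG2 cells transiently transfected with chimeric NR-Gal4 and GAL4-UAS reporter units, dosed 24 h. Reporter mRNA quantified by RT-PCR, fluorescent labeling, HpaI digestion and capillary electrophoresis; gain-of-signal fit versus DMSO.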

[18] = CCTE_Harrill_HTTr_Viability_MCF7: CCTE's 6-hour Cell Viability Assessment for the High-Throughput Transcriptomics (HTTr) Platform, in MCF-7 cells cultured in DMEM + 10% fetal bovine serum, Harrill Lab (AID 2284010; active = hit-call score of the fitted dose curve at least 0.9, where 1 is the maximum; inactive = score below 0.9)
Procedure, shortened: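 Eight-point concentration series, six-hour exposure. Propidium iodide exclusion imaged to assess membrane integrity as a cytotoxicity readout; bidirectional fitting was done with DMSO as negative control and activity baseline.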

[19] = CCTE_Harrill_HTTr_Apoptosis_MCF7: CCTE's 6-hour Apoptosis Assessment for the High-Throughput Transcriptomics (HTTr) Platform, in MCF-7 cells cultured in DMEM + 10% fetal bovine serum, Harrill Lab (AID 2284011; active = hit-call score of the fitted dose curve at least 0.9, where 1 is the maximum; inactive = score below 0.9)
Procedure, shortened: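 MCF-7 cells in DMEM + 10% FBS exposed 6 h to chemicals over an eight-point dilution series. Caspase-3/7 activation imaged by high-content CellEvent Green staining; fitted bidirectionally versus DMSO.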

[20] = molecular target: human Peroxisome Proliferator-activated Receptor delta (PPARd), PPARD (gene 5467) (UniProt Q03181); test: ATG_PPARd_TRANS: Attagene TRANS-FACTORIAL HepG2 Assay for human Peroxisome Proliferator-activated Receptor delta (PPARd) (AID 2283002)
Chain of human Peroxisome Proliferator-activated Receptor delta (PPARd), PPARD (gene 5467) (Q03181 whole entry, looked up, the tested form may be a part): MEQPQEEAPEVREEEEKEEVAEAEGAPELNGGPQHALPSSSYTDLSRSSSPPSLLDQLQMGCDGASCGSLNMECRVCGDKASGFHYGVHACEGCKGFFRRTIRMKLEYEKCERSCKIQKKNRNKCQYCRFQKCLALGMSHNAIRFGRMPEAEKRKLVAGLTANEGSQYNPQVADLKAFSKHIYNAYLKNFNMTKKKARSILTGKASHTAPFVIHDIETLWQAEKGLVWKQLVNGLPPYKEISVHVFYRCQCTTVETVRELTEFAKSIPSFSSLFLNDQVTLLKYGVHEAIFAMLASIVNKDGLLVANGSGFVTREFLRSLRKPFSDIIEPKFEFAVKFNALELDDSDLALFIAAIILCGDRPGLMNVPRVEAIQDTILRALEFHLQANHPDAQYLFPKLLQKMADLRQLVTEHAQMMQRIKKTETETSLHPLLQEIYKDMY
Procedure, shortened: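 Fluorescence from capillary electrophoresis of labelled RT-PCR reporter fragments gives the signal; DMSO sets baseline. Cells: HepG2 transiently carrying GAL4-UAS reporter units plus chimeric nuclear receptor-Gal4 proteins, exposed to chemicals for 24 h.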

Measured: AC50

CCCCC(CC)COC(=O)CS (stereo not drawn)
inactive: [1] | [2] | [3] | [4] | [5] | [6] | [7]

CC(=O)Nc1c(I)c(NC(C)=O)c(I)c(C(=O)O)c1I
inactive: [3] | [8]

CC(C)CC(=O)CC(C)CC(C)C (stereo not drawn)
inactive: [9] | [1] | [10] | [11] | [12] | [13] | [14] | [15] | [5] | [6] | [7]

c1ccc(CNc2ncnc3nc[nH]c23)cc1
not listed: [2] | [4] | [12] | [13] | [14] | [15] | [20]
inactive: all other assays above

Clc1ccccn1
inactive: [9] | [1] | [10] | [15] | [17] | [5] | [7] | [18] | [19]

CCC(=O)OCc1ccc(OC)cc1
active: [7] 39.9 µM
inactive: [9] | [1] | [3] | [10] | [16] | [11] | [20] | [15] | [6]

CN1CCCC1
inactive: [9] | [2] | [10] | [16] | [11] | [13] | [15] | [17] | [8] | [5] | [7]
